In PubChem BioAssay (Tox21):
Inconclusive results are not listed. Active and inactive are the calls of the source. Calls come from the whole dose curve; as a rule, active = well fitted cell-killing curve with a large enough effect in the repeat runs; inconclusive = weak or mixed curves; inactive = no such curve, though single readings can be large or run the other way.

Assay: qHTS assay to identify small molecule antagonists of the androgen receptor (AR) signaling pathway - cell viability counter screen (AID 743033; note: nearly all actives have a fitted effect of over 45% in size)
Conditions: AR-bla HEK293 viability, CellTiter-Glo luminescence, 16 h; series mostly up to 58.5 µM
Description: National Center for Advancing Translational Sciences [NCATS]
NIH Chemical Genomics Center [NCGC]
U.S. Environmental Protection Agency [EPA]
National Institutes of Environmental Health Sciences [NIEHS]
National Toxicology Program [NTP]
U.S. Food and Drug Administration [FDA]
Androgen receptor (AR), a nuclear hormone receptor, plays a critical role in AR-dependent prostate cancer and other androgen related diseases. Endocrine disrupting chemicals (EDCs) and their interactions with steroid hormone receptors like AR may cause disruption of normal endocrine function as well as interfere with metabolic homeostasis, reproduction, developmental and behavioral functions. To identify the compounds that inhibit AR signaling, GeneBLAzer AR-UAS-bla-GripTite cell line (Invitrogen, Carlsbad, CA, USA) containing a beta-lactamase reporter gene under control of an Upstream Activator Sequence (UAS) stably integrated into HEK293 cells was used to screen the Tox21 10K compound library. The cytotoxicity of the Tox21 compound library against the AR-bla cell line was tested in parallel by measuring the cell viability using CellTiter-Glo assay in the same wells.
Tox21 Assay Protocol Summary:
AR-bla cells were dispensed at 2,000 cells/5 uL of assay medium per well into black wall/clear-bottom 1536-well plates using a Multidrop Combi (ThermoFisher Scientific, Waltham, MA) dispenser. After the assay plates were incubated at a 37C and 5% CO2 for 4 hr, 23 nL of compounds dissolved in DMSO, positive controls or DMSO only was transferred to the assay plate by a Pintool station (Kalypsys, San Diego, CA), followed by addition of 1 uL of agonist (R1881) in culture medium using a Bioraptr Flying Reagent Dispenser (FRD) workstation (Beckman Coulter, Indianapolis, IN, USA). The plates were incubated at a 37C and 5% CO2 for 16 h. After 1 uL of LiveBLAzerTM B/G FRET substrate was added using a Bioraptr FRD, the plates were incubated at room temperature for 2 h and fluorescence intensity was measured by an Envision plate reader (PerkinElmer, Shelton, CT). For cell viability readout that measures cytotoxicity, 4 ul/well of CellTiter-Glo reagent was added into the assay plates using a Bioraptr FRD. After 30 min incubation at room temperature, the luminescence intensity in the plates was measured using a ViewLux (PerkinElmer) plate reader.

SMILES	outcome
COC(OC)C(C)c1ccccc1 (stereo not given)	inactive
Nc1ccc(/C=C/c2ccc(N)cc2S(=O)(=O)O)c(S(=O)(=O)O)c1	inactive
CC(CC(=O)O)CC(C)(C)C (stereo not given)	inactive
CCCCCCCCC(=O)OCC	inactive
Cc1ccccc1C	inactive
CCCC(C)CC (stereo not given)	inactive
Cn1c(=O)c2c(ncn2CC2OCCO2)n(C)c1=O	inactive
CCCCCCCCCCCCCCCCI	inactive
CCCCC(=O)N(C)C	inactive
Cc1nc([N+](=O)[O-])cn1-c1ccc([N+](=O)[O-])cc1	inactive
COC(=O)CCC(=O)O	inactive
CC(C)COC(=O)CC(C(=O)OCC(C)C)S(=O)(=O)O (stereo not given)	inactive
O=[Si]=O	inactive
Nc1c(NC/C=C\COc2cc(CN3CCCCC3)ccn2)c(=O)c1=O	inactive
C=CCOC(=O)c1ccc(C(=O)OCC=C)c(C(=O)OCC=C)c1	inactive
CCC1COC(=O)O1 (stereo not given)	inactive
C=C(C)[C@@H]1CC[C@@H](C)C[C@@H]1O	inactive
C[C@H](CCC(=O)NCC(=O)O)[C@H]1CC[C@H]2[C@@H]3[C@H](O)C[C@@H]4C[C@H](O)CC[C@]4(C)[C@H]3C[C@H](O)[C@]12C	inactive
CC(=O)OC(C)c1ccccc1 (stereo not given)	inactive
O=c1cc(O)c(Cl)c[nH]1	inactive

SMILES	outcome
CCNC(=O)/C=C/c1cccc(Br)c1	inactive
O=S(=O)(O)CCO	inactive
CCCCC(CC)C(=O)OC(C)C (stereo not given)	inactive
C[N+](C)(C)CC(O)CCl (stereo not given)	inactive
O=S(=O)(O)SSS(=O)(=O)O	inactive
O=C(O)c1ccccc1C(=O)Nc1ccc(S(=O)(=O)Nc2nccs2)cc1	inactive
CCCCCCCCCCCCCC(=O)OC	inactive
Cc1nc(C)nc(N2C[C@@H](C)N(c3ccnc([C@@H](C)O)n3)[C@@H](C)C2)n1	inactive
C[C@H]1O[C@H](O[C@H]2[C@H](O)[C@@H](O)[C@@H](O[C@H]3[C@H](O)[C@@H](O)[C@H](O)O[C@@H]3CO)O[C@@H]2CO)[C@H](O)[C@@H](O)[C@@H]1N[C@H]1C=C(CO)[C@@H](O)[C@H](O)[C@H]1O	inactive
C=CCOc1c(Br)cc(Br)cc1Br	inactive
O=C(O)C(=O)Nc1cccc(-c2nn[nH]n2)c1	inactive
CCCCCC(=O)OCC	inactive
C1=CCC(c2ccccc2)CC1 (stereo not given)	inactive
OCCCCCCCl	inactive
CCCCCCCC/C=C\CCCCCCCC(=O)OC[C@@H](O)[C@H]1OC[C@H](O)[C@H]1O	inactive
C=CC(C)(O)CC/C=C(\C)CC (stereo not given)	inactive
O=C1c2ccccc2-c2ccccc21	inactive
NCCc1ccn[nH]1	inactive
CCCCC(C)C(=O)O (stereo not given)	inactive
CCC1Nc2cc(Cl)c(S(N)(=O)=O)cc2S(=O)(=O)N1 (stereo not given)	inactive
